# Experimental data: PMC7862700, “An all-to-all approach to the identification of sequence-specific readers for epigenetic DNA modifications on cytosine”
# How the values were obtained:
# Test in all cases: DAPPL (digital affinity profiling via proximity ligation, sequencing); 10 mM Tris-HCl pH 7.5, 50 mM NaCl, 1 mM DTT, 4% glycerol, room temperature, 30 min; GST-TFs on glutathione beads, 16-mer random dsDNA library, 0.1% formaldehyde crosslink after washing; high values mean tight binding
# [1] = molecular target: T1, FLI1 (Homo sapiens, UniProt Q01543 1-452); details: protein: recombinant; tags: N-terminal GST; dsDNA, one strand shown
# T1 sequence: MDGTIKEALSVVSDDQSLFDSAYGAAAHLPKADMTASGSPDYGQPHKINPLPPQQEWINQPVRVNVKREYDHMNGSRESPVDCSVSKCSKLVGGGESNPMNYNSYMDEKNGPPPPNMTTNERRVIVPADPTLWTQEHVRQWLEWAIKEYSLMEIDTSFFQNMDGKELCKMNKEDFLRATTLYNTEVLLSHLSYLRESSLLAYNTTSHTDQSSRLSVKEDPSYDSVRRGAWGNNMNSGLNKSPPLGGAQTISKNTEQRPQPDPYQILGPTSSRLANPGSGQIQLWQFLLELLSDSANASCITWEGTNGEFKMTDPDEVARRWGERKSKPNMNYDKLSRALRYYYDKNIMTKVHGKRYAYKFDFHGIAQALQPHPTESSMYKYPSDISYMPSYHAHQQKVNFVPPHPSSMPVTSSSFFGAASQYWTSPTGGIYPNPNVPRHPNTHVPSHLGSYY
# How it was run: (§1)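 Each value of binding signal is a hexamer's read frequency for a factor divided by the same hexamer's frequency in the tag-only sample. Barcoded, bead-captured GST fusions of human transcription factors made in yeast were pooled with that sample and incubated with 200 nmole of a random double-stranded 16-mer DNA library in Tris/NaCl/DTT/glycerol buffer at room temperature for 30 min. Washing, 0.1% formaldehyde crosslinking, proximity ligation, PCR and Illumina NextSeq500 sequencing followed.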
# [2] = molecular target: T2, ELK1 (Homo sapiens, UniProt P19419 1-428); details: protein: recombinant; tags: N-terminal GST; dsDNA, one strand shown
# T2 sequence: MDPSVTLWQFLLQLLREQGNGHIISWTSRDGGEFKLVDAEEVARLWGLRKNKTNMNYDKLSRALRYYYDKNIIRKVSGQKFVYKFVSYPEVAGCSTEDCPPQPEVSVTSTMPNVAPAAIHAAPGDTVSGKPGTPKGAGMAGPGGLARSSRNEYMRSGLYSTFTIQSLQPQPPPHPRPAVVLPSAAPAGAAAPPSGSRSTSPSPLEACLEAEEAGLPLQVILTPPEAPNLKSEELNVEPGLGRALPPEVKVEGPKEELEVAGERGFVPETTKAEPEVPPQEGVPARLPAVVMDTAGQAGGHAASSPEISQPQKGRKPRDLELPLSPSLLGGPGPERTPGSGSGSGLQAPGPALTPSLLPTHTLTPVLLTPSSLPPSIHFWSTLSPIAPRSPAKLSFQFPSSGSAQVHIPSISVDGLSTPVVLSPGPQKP
# How it was run: as §1
# [3] = molecular target: T3, GABPA (Homo sapiens, UniProt Q06546 1-454); details: protein: recombinant; tags: N-terminal GST; dsDNA, one strand shown
# T3 sequence: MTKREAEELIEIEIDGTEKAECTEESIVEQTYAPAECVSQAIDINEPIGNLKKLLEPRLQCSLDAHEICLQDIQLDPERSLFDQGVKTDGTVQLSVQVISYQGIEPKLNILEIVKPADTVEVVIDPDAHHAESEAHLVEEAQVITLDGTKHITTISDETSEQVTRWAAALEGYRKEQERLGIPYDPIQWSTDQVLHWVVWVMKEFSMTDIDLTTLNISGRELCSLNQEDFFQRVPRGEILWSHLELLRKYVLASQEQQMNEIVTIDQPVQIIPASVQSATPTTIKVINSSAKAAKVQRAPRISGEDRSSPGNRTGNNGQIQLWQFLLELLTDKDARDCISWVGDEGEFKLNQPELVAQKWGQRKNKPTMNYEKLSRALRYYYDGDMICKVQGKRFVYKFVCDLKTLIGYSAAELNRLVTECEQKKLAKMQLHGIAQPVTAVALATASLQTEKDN
# How it was run: as §1
# [4] = molecular target: T4, ERG (Homo sapiens, UniProt P11308 1-479); details: protein: recombinant; tags: N-terminal GST; dsDNA, one strand shown
# T4 sequence: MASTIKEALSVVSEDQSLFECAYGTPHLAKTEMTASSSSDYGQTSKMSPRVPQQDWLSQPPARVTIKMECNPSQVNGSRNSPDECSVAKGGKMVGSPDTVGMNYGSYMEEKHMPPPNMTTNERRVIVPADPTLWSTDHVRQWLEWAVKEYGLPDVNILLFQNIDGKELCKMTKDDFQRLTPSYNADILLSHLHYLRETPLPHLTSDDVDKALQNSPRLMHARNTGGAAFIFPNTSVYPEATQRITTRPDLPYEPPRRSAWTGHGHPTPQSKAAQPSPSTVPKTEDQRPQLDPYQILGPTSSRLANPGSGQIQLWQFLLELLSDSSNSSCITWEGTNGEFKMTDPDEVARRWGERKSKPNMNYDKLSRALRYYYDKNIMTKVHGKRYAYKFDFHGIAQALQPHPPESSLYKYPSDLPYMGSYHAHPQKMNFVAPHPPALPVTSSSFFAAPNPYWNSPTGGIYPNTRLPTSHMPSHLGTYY
# How it was run: as §1
# [5] = molecular target: ELF1 (Homo sapiens, UniProt P32519 1-619); details: protein: recombinant; tags: N-terminal GST; dsDNA, one strand shown
# How it was run: as §1
# [6] = molecular target: T5, EHF (Homo sapiens, UniProt Q9NZC4 1-300); details: protein: recombinant; tags: N-terminal GST; dsDNA, one strand shown
# T5 sequence: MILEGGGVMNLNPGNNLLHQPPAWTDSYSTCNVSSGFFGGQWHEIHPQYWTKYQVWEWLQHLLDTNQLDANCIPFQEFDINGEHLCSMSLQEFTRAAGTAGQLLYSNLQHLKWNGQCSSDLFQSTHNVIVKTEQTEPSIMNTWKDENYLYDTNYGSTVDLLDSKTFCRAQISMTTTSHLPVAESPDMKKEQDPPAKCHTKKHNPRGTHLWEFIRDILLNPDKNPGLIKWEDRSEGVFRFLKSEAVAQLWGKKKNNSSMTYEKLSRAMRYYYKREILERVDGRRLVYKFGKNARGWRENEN
# How it was run: as §1
# [7] = molecular target: SPI1 (Homo sapiens, UniProt P17947 1-270); details: protein: recombinant; tags: N-terminal GST; dsDNA, one strand shown
# How it was run: as §1
# [8] = molecular target: SPIB (Homo sapiens, UniProt Q01892 1-262); details: protein: recombinant; tags: N-terminal GST; dsDNA, one strand shown
# How it was run: as §1
# [9] = molecular target: T6, ELK3 (Homo sapiens, UniProt P41970 1-407); details: protein: recombinant; tags: N-terminal GST; dsDNA, one strand shown
# T6 sequence: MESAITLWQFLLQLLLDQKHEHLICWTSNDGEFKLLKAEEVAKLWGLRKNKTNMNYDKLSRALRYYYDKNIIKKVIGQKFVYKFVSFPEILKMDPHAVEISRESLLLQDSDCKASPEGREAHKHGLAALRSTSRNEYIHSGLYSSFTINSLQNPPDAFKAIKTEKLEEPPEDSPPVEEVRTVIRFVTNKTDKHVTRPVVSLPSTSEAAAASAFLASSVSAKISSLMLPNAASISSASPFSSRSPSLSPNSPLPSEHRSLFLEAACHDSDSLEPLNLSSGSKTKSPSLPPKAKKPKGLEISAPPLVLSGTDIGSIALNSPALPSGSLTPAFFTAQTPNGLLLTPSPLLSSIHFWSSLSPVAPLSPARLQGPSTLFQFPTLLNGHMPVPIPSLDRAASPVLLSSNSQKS
# How it was run: as §1
# [10] = molecular target: T7, FEV (Homo sapiens, UniProt Q99581 1-238); details: protein: recombinant; tags: N-terminal GST; dsDNA, one strand shown
# T7 sequence: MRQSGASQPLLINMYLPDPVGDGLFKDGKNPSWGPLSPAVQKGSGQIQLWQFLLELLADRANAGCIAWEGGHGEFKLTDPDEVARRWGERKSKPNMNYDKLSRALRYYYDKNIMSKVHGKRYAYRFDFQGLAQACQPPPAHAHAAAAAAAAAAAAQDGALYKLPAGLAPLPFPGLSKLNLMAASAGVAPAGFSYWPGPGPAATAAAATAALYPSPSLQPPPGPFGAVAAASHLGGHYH
# How it was run: as §1
# [11] = molecular target: ETV5 (Homo sapiens, UniProt P41161 1-510); details: protein: recombinant; tags: N-terminal GST; dsDNA, one strand shown
# How it was run: as §1
# [12] = molecular target: HSF1 (Homo sapiens, UniProt Q00613 1-529); details: protein: recombinant; tags: N-terminal GST; chain copies: 3; dsDNA, one strand shown
# How it was run: as §1
# [13] = molecular target: T8, SPIC (Homo sapiens, UniProt Q8N5J4 1-248); details: protein: recombinant; tags: N-terminal GST; dsDNA, one strand shown
# T8 sequence: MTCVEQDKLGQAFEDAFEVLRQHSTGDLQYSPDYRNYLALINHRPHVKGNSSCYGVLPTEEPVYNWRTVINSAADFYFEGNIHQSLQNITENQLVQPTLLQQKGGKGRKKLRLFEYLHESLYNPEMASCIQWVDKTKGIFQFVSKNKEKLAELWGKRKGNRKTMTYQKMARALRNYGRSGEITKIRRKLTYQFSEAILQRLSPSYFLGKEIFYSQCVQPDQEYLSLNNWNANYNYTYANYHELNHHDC
# How it was run: as §1
# [14] = molecular target: ELF4 (Homo sapiens, UniProt Q99607 1-663); details: protein: recombinant; tags: N-terminal GST; dsDNA, one strand shown
# How it was run: as §1
# [15] = molecular target: T9, ELK4 (Homo sapiens, UniProt P28324-2 1-405); details: protein: recombinant; tags: N-terminal GST; dsDNA, one strand shown
# T9 sequence: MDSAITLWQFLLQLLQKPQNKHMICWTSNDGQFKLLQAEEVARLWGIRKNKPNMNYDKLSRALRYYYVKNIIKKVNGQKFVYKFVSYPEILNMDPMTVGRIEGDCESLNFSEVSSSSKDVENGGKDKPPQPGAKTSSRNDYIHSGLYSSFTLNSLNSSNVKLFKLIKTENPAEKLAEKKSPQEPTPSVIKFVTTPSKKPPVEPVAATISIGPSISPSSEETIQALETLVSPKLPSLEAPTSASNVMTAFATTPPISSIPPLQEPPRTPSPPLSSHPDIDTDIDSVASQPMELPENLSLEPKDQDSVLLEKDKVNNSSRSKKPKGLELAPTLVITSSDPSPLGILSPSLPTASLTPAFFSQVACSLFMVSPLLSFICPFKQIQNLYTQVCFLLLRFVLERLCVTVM
# How it was run: as §1
# [16] = molecular target: T10, ETV2 (Homo sapiens, UniProt O00321 1-342); details: protein: recombinant; tags: N-terminal GST; dsDNA, one strand shown
# T10 sequence: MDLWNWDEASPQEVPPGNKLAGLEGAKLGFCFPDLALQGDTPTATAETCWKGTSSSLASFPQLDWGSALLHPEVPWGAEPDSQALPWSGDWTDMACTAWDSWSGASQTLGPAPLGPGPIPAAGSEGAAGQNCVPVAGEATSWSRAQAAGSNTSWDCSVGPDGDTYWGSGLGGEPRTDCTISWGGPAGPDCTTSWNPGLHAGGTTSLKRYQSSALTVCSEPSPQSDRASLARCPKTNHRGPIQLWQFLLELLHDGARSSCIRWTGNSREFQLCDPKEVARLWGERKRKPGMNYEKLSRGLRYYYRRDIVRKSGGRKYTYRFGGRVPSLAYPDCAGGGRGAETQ
# How it was run: as §1
# [17] = molecular target: T11, ELF3 (Homo sapiens, UniProt P78545 1-371); details: protein: recombinant; tags: N-terminal GST; dsDNA, one strand shown
# T11 sequence: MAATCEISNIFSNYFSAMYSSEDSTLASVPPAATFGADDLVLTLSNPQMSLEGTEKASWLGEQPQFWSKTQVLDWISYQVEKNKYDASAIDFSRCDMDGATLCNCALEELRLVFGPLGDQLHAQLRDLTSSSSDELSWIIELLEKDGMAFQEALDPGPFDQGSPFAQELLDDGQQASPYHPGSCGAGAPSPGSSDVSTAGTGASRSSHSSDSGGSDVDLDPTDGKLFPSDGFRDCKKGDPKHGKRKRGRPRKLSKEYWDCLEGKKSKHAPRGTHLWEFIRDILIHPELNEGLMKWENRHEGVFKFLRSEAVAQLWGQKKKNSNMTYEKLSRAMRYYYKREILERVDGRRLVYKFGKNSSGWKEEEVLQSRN
# How it was run: as §1
# [18] = molecular target: CRX (Homo sapiens, UniProt O43186 1-299); details: protein: recombinant; tags: N-terminal GST; dsDNA, one strand shown
# How it was run: as §1
# [19] = molecular target: ETV1 (Homo sapiens, UniProt P50549 1-477); details: protein: recombinant; tags: N-terminal GST; dsDNA, one strand shown
# How it was run: as §1
# Sequence of ETV5 (P41161 whole entry): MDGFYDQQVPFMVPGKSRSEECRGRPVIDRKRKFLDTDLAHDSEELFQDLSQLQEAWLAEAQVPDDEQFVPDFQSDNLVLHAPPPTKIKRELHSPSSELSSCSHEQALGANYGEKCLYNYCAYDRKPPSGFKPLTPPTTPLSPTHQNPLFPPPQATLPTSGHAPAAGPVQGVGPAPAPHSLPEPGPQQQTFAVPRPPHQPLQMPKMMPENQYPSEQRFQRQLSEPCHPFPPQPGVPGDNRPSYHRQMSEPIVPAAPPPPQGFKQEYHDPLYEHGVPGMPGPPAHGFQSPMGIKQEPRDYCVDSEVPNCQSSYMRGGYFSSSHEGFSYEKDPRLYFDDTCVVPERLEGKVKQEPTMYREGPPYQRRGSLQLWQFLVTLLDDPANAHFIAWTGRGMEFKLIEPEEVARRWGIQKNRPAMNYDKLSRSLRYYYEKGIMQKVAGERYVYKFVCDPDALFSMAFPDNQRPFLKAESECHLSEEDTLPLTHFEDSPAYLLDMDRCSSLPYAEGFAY
# Sequence of SPIB (Q01892 whole entry): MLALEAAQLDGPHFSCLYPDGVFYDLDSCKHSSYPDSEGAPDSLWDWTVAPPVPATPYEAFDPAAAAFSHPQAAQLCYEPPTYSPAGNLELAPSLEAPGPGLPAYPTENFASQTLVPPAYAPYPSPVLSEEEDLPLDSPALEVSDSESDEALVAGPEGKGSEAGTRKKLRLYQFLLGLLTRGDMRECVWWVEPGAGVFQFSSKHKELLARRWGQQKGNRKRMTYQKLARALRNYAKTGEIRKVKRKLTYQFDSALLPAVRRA
# Sequence of ELF4 (Q99607 whole entry): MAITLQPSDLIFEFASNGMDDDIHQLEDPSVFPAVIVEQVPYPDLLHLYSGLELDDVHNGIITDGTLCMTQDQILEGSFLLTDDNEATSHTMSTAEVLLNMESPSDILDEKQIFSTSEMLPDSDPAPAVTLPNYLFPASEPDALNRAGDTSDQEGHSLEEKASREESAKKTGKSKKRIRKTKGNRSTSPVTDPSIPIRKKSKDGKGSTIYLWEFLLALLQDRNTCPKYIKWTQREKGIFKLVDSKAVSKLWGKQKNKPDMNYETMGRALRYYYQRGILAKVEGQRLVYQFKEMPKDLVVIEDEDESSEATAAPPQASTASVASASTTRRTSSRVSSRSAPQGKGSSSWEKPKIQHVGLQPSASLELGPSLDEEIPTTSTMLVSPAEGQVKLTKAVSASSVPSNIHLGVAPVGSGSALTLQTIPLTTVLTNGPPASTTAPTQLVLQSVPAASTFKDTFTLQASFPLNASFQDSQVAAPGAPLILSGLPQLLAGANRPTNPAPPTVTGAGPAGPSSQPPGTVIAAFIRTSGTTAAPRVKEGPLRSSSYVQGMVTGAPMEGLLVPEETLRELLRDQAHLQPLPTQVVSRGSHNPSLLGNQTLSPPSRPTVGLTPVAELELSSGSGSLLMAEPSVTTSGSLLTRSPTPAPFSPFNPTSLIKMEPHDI
# Sequence of CRX (O43186 whole entry): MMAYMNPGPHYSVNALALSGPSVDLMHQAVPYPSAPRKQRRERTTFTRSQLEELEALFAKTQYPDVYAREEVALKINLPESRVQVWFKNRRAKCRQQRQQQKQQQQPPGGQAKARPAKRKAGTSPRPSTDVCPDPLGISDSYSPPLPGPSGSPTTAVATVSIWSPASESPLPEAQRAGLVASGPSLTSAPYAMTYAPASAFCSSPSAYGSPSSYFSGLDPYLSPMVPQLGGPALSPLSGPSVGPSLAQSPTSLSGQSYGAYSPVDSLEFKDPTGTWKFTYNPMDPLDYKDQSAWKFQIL
# Sequence of ELF1 (P32519 whole entry): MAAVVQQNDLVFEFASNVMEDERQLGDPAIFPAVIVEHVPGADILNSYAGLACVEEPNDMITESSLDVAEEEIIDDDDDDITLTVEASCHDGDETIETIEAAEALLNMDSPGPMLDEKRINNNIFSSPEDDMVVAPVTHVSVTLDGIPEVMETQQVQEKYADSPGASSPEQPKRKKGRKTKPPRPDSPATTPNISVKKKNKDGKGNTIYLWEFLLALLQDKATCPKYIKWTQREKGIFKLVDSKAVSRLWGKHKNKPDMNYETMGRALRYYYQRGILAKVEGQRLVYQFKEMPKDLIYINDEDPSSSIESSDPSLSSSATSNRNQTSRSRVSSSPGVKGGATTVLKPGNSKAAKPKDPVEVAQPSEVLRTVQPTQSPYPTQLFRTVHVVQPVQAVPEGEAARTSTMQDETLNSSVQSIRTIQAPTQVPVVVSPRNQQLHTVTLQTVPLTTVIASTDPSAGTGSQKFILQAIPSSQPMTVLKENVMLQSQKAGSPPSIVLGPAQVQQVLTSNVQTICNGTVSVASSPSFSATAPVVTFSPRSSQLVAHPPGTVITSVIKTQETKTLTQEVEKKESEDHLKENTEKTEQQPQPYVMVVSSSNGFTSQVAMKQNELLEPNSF
# Sequence of ETV1 (P50549 whole entry): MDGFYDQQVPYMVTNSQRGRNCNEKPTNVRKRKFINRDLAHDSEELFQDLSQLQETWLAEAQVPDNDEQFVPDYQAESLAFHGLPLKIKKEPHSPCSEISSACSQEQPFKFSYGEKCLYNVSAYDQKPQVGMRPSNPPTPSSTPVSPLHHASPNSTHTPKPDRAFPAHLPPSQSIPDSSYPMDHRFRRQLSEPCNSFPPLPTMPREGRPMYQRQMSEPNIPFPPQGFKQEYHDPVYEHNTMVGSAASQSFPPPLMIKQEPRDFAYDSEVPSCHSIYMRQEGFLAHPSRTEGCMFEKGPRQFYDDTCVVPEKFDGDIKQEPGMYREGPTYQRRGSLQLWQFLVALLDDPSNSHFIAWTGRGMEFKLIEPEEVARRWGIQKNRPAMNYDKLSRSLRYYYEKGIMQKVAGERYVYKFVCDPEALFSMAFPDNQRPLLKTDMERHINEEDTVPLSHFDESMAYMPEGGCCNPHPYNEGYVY
# Sequence of HSF1 (Q00613 whole entry): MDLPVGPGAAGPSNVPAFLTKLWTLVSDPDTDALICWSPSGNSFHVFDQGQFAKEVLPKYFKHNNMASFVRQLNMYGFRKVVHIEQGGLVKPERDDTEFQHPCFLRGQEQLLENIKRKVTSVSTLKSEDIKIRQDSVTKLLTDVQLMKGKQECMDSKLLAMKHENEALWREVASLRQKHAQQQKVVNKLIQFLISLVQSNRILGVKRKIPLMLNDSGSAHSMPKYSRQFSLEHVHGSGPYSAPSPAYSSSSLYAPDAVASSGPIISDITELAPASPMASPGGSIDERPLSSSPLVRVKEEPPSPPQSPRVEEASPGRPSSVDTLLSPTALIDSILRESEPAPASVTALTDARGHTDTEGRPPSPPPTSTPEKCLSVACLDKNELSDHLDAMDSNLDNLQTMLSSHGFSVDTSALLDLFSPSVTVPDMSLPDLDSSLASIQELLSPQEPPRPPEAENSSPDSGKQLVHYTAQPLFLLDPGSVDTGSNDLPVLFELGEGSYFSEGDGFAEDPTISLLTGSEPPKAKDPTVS
sequence,measurement,setting,value
TCCCTA,binding signal,[1],"1.35 fold enrichment (6-mer frequency, TF over GST control)"
same,binding signal,[2],"1.26 fold enrichment (6-mer frequency, TF over GST control)"
same,binding signal,[3],"1.26 fold enrichment (6-mer frequency, TF over GST control)"
same,binding signal,[4],"1.3 fold enrichment (6-mer frequency, TF over GST control)"
same,binding signal,[5],"1.32 fold enrichment (6-mer frequency, TF over GST control)"
same,binding signal,[6],"1.27 fold enrichment (6-mer frequency, TF over GST control)"
same,binding signal,[7],"1.52 fold enrichment (6-mer frequency, TF over GST control)"
same,binding signal,[8],"1.32 fold enrichment (6-mer frequency, TF over GST control)"
same,binding signal,[9],"1.34 fold enrichment (6-mer frequency, TF over GST control)"
same,binding signal,[10],"1.2 fold enrichment (6-mer frequency, TF over GST control)"
same,binding signal,[11],"1.43 fold enrichment (6-mer frequency, TF over GST control)"
same,binding signal,[12],"1.32 fold enrichment (6-mer frequency, TF over GST control)"
same,binding signal,[13],"1.31 fold enrichment (6-mer frequency, TF over GST control)"
same,binding signal,[14],"1.31 fold enrichment (6-mer frequency, TF over GST control)"
same,binding signal,[15],"1.19 fold enrichment (6-mer frequency, TF over GST control)"
same,binding signal,[16],"1.25 fold enrichment (6-mer frequency, TF over GST control)"
same,binding signal,[17],"1.36 fold enrichment (6-mer frequency, TF over GST control)"
same,binding signal,[18],"1.47 fold enrichment (6-mer frequency, TF over GST control)"
same,binding signal,[19],"1.32 fold enrichment (6-mer frequency, TF over GST control)"
